Source: PubChem (The Scripps Research Institute Molecular Screening Center)
DAX1 inh-1: NR0B1 (DAX1) inhibition. 0.99% of 340,000 active. AID 504766. HEK293 Gal4-DAX1 luciferase reporter, luminescence. inhibition, % at 6.75 µM;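 active = inhibition above the mean over all tested compounds plus 3 SD, cut at about 4.2% in these data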;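 also: 0% = DAX1-transfected cells with DMSO and 100% = empty-vector control cells with DMSO; inhibition shows as a rise in luminescence from relieved DAX1 repression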
Target sequence (P51843 207-470 limits assumed): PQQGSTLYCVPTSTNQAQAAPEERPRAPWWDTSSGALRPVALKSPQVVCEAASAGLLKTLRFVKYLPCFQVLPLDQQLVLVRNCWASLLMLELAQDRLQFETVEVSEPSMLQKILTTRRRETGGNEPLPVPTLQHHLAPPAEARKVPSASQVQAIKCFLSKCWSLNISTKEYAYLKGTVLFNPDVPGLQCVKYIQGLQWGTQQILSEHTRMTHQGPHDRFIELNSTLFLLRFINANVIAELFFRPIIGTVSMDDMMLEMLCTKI
GAA850 FXN act: increases GAA850 frataxin promoter reporter activity; HEK293 lucGAA850 FXN promoter luciferase reporter, 24 h; percent of 10 µM SAHA response; activation, % at 6 µM; 0.56% of 360,000 active; AID 540364;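 active = activation above the average of all compounds screened plus 3 SD, cutoff fixed separately per campaign, cut at about 7.5% in these data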;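 also: 0% = DMSO wells and 100% = 10 µM SAHA wells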
DAX1 inh-2: inhibitors of DAX1 repression of SF-1 activated StAR promoter. inhibition, % at 6.8 µM. HEK293T StAR-luciferase reporter, SF-1/DAX-1 repression relief. 1.1% of 370,000 active;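 active = inhibition above the mean over all tested compounds plus 3 SD, cut at about 3.6% in these data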;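 also: 0% = DAX-1 cells with DMSO and 100% = cells lacking DAX-1 with DMSO; higher inhibition means more luminescence from relief of DAX-1 repression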
hcDAF12 agonist: activators of H. contortus DAF-12 nuclear receptor | HEK293 hcDAF-12 lit1-tk-luc reporter, luminescence; 0% DMSO, 100% Δ7-dafachronic acid | AID 652067 | activation, % at 6.8 µM | 1.4% of 370,000 active;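 active = activation above the mean of all tested compounds plus 3 SD, cut at about 5.5% in these data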;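 also: 100% = response to 3 µM Δ7-dafachronic acid high control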
ssDAF-12 act: S. stercoralis DAF-12 activation, primary screen | HEK293 ssDAF-12/GRIP1 lit1-tk-luc reporter, luminescence; % of 3 µM dafachronic acid response | activation, % at 6.8 µM | 1% of 370,000 active | AID 652126;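 active = activation above the mean over all tested compounds plus 3 SD, cut at about 0.9% in these data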;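 also: 0% = DMSO-only wells and 100% = 3 µM delta7-dafachronic acid wells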
hgDAF-12 ag: hgDAF-12 agonism, primary luciferase screen. AID 687014. activation, % at 6.8 µM. HEK293 GAL4-hgDAF12 UAS-luciferase reporter, agonist luminescence; normalized to butyrate control. 1.8% of 370,000 active;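 active = activation above a cutoff set at the mean of all screened compounds plus 3 SD, cut at about 10% in these data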;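 also: 0% = DMSO wells and 100% = sodium butyrate wells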
LXR ag: counter-screen for hcDAF-12 agonists: agonists of human LXR-beta. activation, % at 6.8 µM. 3,400 tested, under 10 active. HEK293 Gal4-LXR tk-luc reporter, luminescence, 24 h; normalized: DMSO 0%, positive control 100%. shares compounds with hcDAF12 agonist. AID 743027;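 active = mean percent activation of the reporter above a cutoff set as the average over tested compounds plus their standard deviation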
hcDAF12 conf: confirmation of H. contortus DAF-12 agonists; 61% of 3,400 active; shares compounds with hcDAF12 agonist; activation, % at 6.8 µM; HEK293 hcDAF-12 lit1-tk-luc reporter, luminescence; % of Δ7-dafachronic acid response;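 active = mean activation across triplicate tests above the threshold derived from the earlier primary screen, cut at about 5.5% in these data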;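 also: 0% = DMSO only wells and 100% = 3 µM Δ7-dafachronic acid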
An asterisk follows results filed as active; . = no result given. Compounds with a hit are over-represented: about 4.5% of the library has one in this group of screens.

SMILES | DAX1 inh-1 | GAA850 FXN act | DAX1 inh-2 | hcDAF12 agonist | ssDAF-12 act | hgDAF-12 ag | LXR ag | hcDAF12 conf
Cc1ccc(CN2C(C(=O)NC3CCCC3)CSCCS2(=O)=O)cc1 (stereo not given) | . | . | 0 | 1 | -1 | 3 | . | .
O=C(N/N=C/c1c[nH]c2ccccc12)c1ccn[nH]1 | 1 | 7 | 1 | 9.9* | 0 | 12* | 0 | 3
CC(=O)Nc1nc(-c2ccc(Cl)cc2)nc(C)c1C(C)=O | 3 | -2 | 0 | 6.6* | 4.1* | 3 | 0 | 4
O=C(Nc1ccccc1F)O[C@@H]1CC[C@@]23CCCN2C(=O)CCC[C@H]3C1 | . | . | . | 1 | -1 | 0 | . | .
CCN(CC(=O)Nc1c(F)cccc1F)C(=O)CNC(=O)c1ccc(C)s1 | 0 | 0 | 1 | 1 | -1 | 0 | . | .
COc1ccc(CNC(=O)Cc2c(C(=O)O)[nH]c3ccccc23)c(OC)c1 | 1 | -1 | 0 | 6.9* | 1.9* | 1 | 0 | 2
Cc1ccc(NC2=C/C(=N\S(=O)(=O)c3cccs3)c3ccccc3C2=O)c(C)c1 | -6 | -14 | . | . | . | . | . | .
COc1ccc(-c2nnc(SCC(=O)Nc3ccc4cn[nH]c4c3)n2Cc2ccco2)cc1 | . | . | -2 | 7.4* | 1 | 4 | 0 | 5
O=C(Cc1ccc(O)cc1)NC1CCCCCC1 | 0 | 2 | 1 | 6.8* | 0 | 8 | 0 | 4
COc1ccc(OC)c(Nc2nc(-c3cccs3)cs2)c1 | -1 | 1 | 0 | 7.4* | 0.9* | 4 | 0 | 5
O=C(NCCc1c[nH]c2ccccc12)OCc1cn(Cc2cc(F)cc(F)c2)nn1 | . | . | 0 | -3 | -1 | -6 | . | .
CCCc1cc(C(=O)Nc2cccc(Cl)c2)no1 | 1 | 0 | 1 | 9.4* | -1 | 8 | 1 | 3
O=C(Cc1ccccc1F)Nc1ccc(S(=O)(=O)N2CCCCC2)cc1 | 0 | 0 | -1 | -1 | -1 | 0 | . | .
CCCC1CCC2(CCCN2CCOC(=S)Nc2ccccc2Br)CC1 (stereo not given) | . | . | . | -1 | -1 | 1 | . | .
CCN(CC)c1ccc(/C=N/NC(=O)c2ccccn2)cc1 | 4 | 2 | 1 | 6.8* | 1 | 11* | 1 | 7.1*
CC(=O)N(/N=C1/C(=O)Nc2ccccc21)c1ccccc1 | 1 | 5 | 1 | 12* | 1.2* | 2 | 1 | 10*
O=C(CSc1ncccn1)NCc1ccc(Cl)cc1 | 1 | 2 | 1 | 1 | -1 | 6 | . | .
CCc1ccc(-n2nc3cc(C)c(N)cc3n2)cc1 | 4 | 4 | 3 | 16* | 4.1* | 14* | 2 | 20*
C=C1CSc2nc(=O)c3c4c(sc3n21)CCCC4 | -1 | 0 | 0 | 7.0* | -1 | 2 | 0 | 1
NC1=NC(=O)/C(=C\c2ccc(-c3ccc(Cl)cc3)o2)S1 | 1 | 6 | 0 | 6.5* | 0.9* | 5 | 0 | 7.7*
Cc1cc(N)n(-c2nc3ccccc3s2)n1 | 5.2* | 5 | 3.6* | 7.8* | 1.9* | 11* | 1 | 9.6*
O=S(=O)(c1ccc(Cl)cc1)N1CCN(CCc2ccccc2)CC1 | 1 | 0 | 0 | -1 | -1 | 0 | . | .
Cc1csc(NC(=O)CSc2ccc(-c3ccccn3)nn2)n1 | 0 | 2 | 0 | 2 | 1 | -4 | . | .
CC(C)(C)OC(=O)/C=C/[C@H](CCCCl)Sc1ccc(C(C)(C)C)cc1 | . | . | -3 | -5 | -2 | 0 | . | .
